# Measurements reported in PubChem BioAssay AID1004 (SRMLSC, 2008).
# Activity calls are given as the source filed them.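 Rule for the calls: active = viability at 10 µM of 29.74% or lower, 3 SD below the compound median; inactive = the rest.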
# Experiment: viability of HCT116 lacking mutant beta-catenin – cell-based, DP diverse set, validation, pilot screen (AID 1004)
# Settings: HCT116 (mutant beta-catenin deleted) viability, CellTiter-Glo, 60 h; at 10 µM; active compounds read low
row,SMILES,viability
1,CCN1C[C@@]2(COC)C3[C@@H](OC)[C@H]4C1[C@@]3(C1C[C@]3(O)C(OC)[C@H](O)[C@@]4(OC(C)=O)C1[C@H]3OC(=O)c1ccccc1)[C@H](OC)C[C@H]2O (some centres undefined),99.8% (inactive)
2,Nc1ccncc1,103% (inactive)
3,COC1=C[C@@H]2[C@@H]3Cc4ccc(OC)c(O)c4[C@]2(CCN3C)CC1=O,96.9% (inactive)
4,O=C1C=CC(=O)C(Cl)=C1,101% (inactive)
5,CC1=C2[C@H]3OC(=O)[C@@H](C)[C@@H]3CC[C@@]2(C)C=CC1=O,98% (inactive)
6,C=C(C)[C@H]1CN[C@H](C(=O)O)[C@H]1CC(=O)O,94.1% (inactive)
7,CCCN1CCC[C@@H]2Cc3cn[nH]c3C[C@H]21,103% (inactive)
8,CC(C)(C)[C@]1(O)C[C@@H]2OC(=O)CC23C(=O)O[C@@H]2OC(=O)[C@H](O)C231 (some centres undefined),93.5% (inactive)
9,CC(=O)O[C@H]1[C@H]2[C@@H](OC(=O)Cc3ccccc3)[C@@H](C)C[C@]2(OC(C)=O)C(=O)/C(C)=C/[C@@H]2[C@H](CC[C@@]13CO3)C2(C)C,89.4% (inactive)
10,C[C@@H]1O[C@@H](OC2CC(O)C3(CO)C4C(CCC3(O)C2)C2(O)CCC(C3=CC(=O)OC3)C2(C)C[C@H]4O)[C@H](O)[C@H](O)[C@H]1O (some centres undefined),128% (inactive)
11,NCC(CC(=O)O)c1ccc(Cl)cc1 (centres undefined),103% (inactive)
12,C=CCN1CC[C@]23c4c5ccc(O)c4O[C@H]2C(=O)CC[C@@]3(O)[C@H]1C5,96.6% (inactive)
13,CN1C[C@H](CNC(=O)OCc2ccccc2)C[C@@H]2c3cccc4c3c(cn4C)C[C@H]21,80.4% (inactive)
14,N#Cc1nn(-c2c(Cl)cc(C(F)(F)F)cc2Cl)c(N)c1S(=O)C(F)(F)F (centres undefined),92.8% (inactive)
15,C[C@]12CC[C@@H](O)C[C@@H]1CC[C@@H]1[C@@H]2CC[C@]2(C)C(=O)CC[C@@H]12,98.5% (inactive)
16,O=C1CCC[C@H]2[C@@H]3CCCN4CCC[C@H](CN12)[C@H]34,104% (inactive)
17,NCCc1c[nH]c2ccc(O)cc12,100% (inactive)

row,SMILES,viability
1,OCC1CCCN2CCCCC12 (centres undefined),99.4% (inactive)
2,N#CC(C#N)=Cc1ccc([N+](=O)[O-])c(O)c1,97.9% (inactive)
3,O[C@H]1[C@H](O)[C@@H](O)CN2CC[C@H](O)[C@H]12,95.4% (inactive)
4,CNc1ccc2oc(C[C@@H]3OC4(CC[C@@H]3C)O[C@H](C(C)C(=O)c3ccc[nH]3)[C@H](C)C[C@H]4C)nc2c1C(=O)O (some centres undefined),9.98% (active)
5,N#CC(C#N)=Cc1cc(O)c(O)c([N+](=O)[O-])c1,101% (inactive)
6,C[C@@H]1CC[C@H]2[C@@H](C)C(=O)O[C@@H]3OC4(C)CC[C@@H]1[C@]32OO4,100% (inactive)
7,CCCC[C@H]1C(=O)O[C@H](C)[C@H](NC(=O)c2cccc(NC=O)c2OC)C(=O)O[C@@H](C)[C@@H]1OC(=O)CC(C)C,95.2% (inactive)
8,CCCCCCCCCCCCCC(=O)O[C@@H]1[C@@H](C)[C@@]2(O)[C@@H](C=C(CO)C[C@]3(O)C(=O)C(C)=C[C@@H]23)[C@@H]2C(C)(C)[C@]12OC(C)=O,82.7% (inactive)
9,CC[C@@]1(O)C(=O)OCc2c1cc1n(c2=O)-c2cc3ccccc3nc2C1,24.3% (active)
10,COC(=O)C(O)C(O)(CCC(C)C)C(=O)OC1C(OC)=CC23CCCN2CCc2cc4c(cc2C13)OCO4 (centres undefined),30% (inactive)
11,CC/C(=C(\c1ccccc1)c1ccc(OCCN(C)C)cc1)c1ccccc1,67.6% (inactive)
12,CC(C)c1cc2c(c(O)c1O)[C@@]1(C(=O)O)CCCC(C)(C)[C@@H]1CC2,103% (inactive)
13,COC[C@H]1OC(=O)c2coc3c2[C@@]1(C)C1=C(C3=O)C2CCC(=O)[C@@]2(C)C[C@H]1OC(C)=O (some centres undefined),78.1% (inactive)
14,C[C@H]1CCC/C=C/C2C[C@H](O)C[C@H]2[C@H](O)/C=C/C(=O)O1 (some centres undefined),40.4% (inactive)
15,CSC(=S)NCc1c[nH]c2ccccc12,95% (inactive)
16,CN(C)[C@@H]1C(=O)C(C(N)=O)=C(O)[C@@]2(O)C(=O)C3=C(O)c4c(O)cccc4[C@@](C)(O)C3CC12 (some centres undefined),98.3% (inactive)
17,O=C1C=C2C=C[C@@H]3C[C@@]2(O1)[C@H]1CCCCN31,86% (inactive)
